# Data from PubChem BioAssay.
# Inconclusive results are not listed. For part of these data: Potency and affinity values are given separately. Calls of active or inactive are those of the source. Unless noted, how the calls were made is not given here.
# Key:
# [1] = system: F380Y; test: modulators of BK channel variants, profiling panel, selectivity assay, cell-based, U2OS BacMam, thallium flux, beta subunits (AID 1259406;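 active means thallium flux through the channel raised or lowered by more than 3 SD from vehicle-only wells, actives on both sides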;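 further: initial slope of Thallos dye fluorescence rise after thallium is added; log ratio against the mean of 0.3% DMSO vehicle wells on the same plate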); conditions: at 30 µM
# [2] = system: F380Y/beta2Delta; test: as above; conditions: at 30 µM
# [3] = target: Calcium-activated potassium channel subunit alpha-1 (Homo sapiens) + Leucine-rich repeat-containing protein 26 (Homo sapiens) (UniProt Q12791+Q2I0M4); test: as above; conditions: F380Y/Slo1WT/gamma1, at 30 µM
# Sequence of Calcium-activated potassium channel subunit alpha-1 (Homo sapiens) + Leucine-rich repeat-containing protein 26 (Homo sapiens) (Q2I0M4 whole entry, looked up, one chain of several): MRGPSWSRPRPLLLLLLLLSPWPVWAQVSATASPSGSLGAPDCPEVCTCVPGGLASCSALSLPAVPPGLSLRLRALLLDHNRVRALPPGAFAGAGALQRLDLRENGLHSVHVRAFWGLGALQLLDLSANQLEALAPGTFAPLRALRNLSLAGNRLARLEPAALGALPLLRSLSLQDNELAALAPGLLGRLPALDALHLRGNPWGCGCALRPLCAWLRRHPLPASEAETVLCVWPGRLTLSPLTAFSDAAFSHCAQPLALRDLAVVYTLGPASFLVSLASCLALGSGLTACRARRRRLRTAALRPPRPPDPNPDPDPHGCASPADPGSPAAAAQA
# [4] = system: R275C; test: as above; conditions: at 30 µM
# [5] = system: R275C/beta1; test: as above; conditions: at 30 µM
# [6] = system: R275C/beta2Delta; test: as above; conditions: at 30 µM
# [7] = circadian clock period modulators, cell-based, LOPAC library, luminescence reporter (AID 2774); conditions: circadian reporter cells, at 7 µM, actives lie on both sides;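 further: values are relative to mean of DMSO wells on each plate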
# [8] = system: Hepatitis C virus NS3 helicase; test: HCV NS3 helicase inhibitors, primary screen, biochemical, fluorescence polarization, LOPAC1280 library (AID 687035; in the data active means inhibition above about 37%); conditions: Purified HCV NS3 helicase, Cy5-dT15 ssDNA binding fluorescence polarization; stronger effect = higher value; concentration not given here
# [9] = Cy5 fluorescence quenching or enhancement artefacts, artefact control for HCV NS3 helicase inhibitor project, biochemical, LOPAC1280 (AID 687037); conditions: Cy5-DNA-NS3h complex fluorescence interference counterscreen
# [10] = system: Aerobactin synthetase IucA (Klebsiella pneumoniae); test: IucA aerobactin synthetase inhibitors, biochemical, Tocris library, absorbance (AID 1345561); conditions: purified IucA enzyme assay, absorbance (OD) read-out; stronger effect = lower value;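 tested at 8 µM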;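 further: 100% = enzyme without compound and 0% = no enzyme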
# [11] = phospholipid biosynthesis inhibitors in animal cells, primary screen, cell-based, LOPAC library, screen 4 (AID 1347384); conditions: phospholipid biosynthesis inhibition screen, at 10 µM
# [12] = polyglutamine-triggered caspase-3 activation inhibitors, cell-based (AID 1583); conditions: polyglutamine-induced caspase-3 activation, cell assay; stronger effect = higher value;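 tested at 10 µM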
# [13] = suppressors of polyQ aggregation in yeast, 75Q-TubU reporter (AID 1593); conditions: Yeast 75Q polyglutamine aggregation reporter
# [14] = rescue of polyQ-huntingtin neuronal dysfunction in worms, whole organism, C. elegans mechanosensory neurons, N-terminal huntingtin (AID 1599); conditions: touch response, stronger effect = higher value
# [15] = inhibitors of mitochondrial cytochrome c release, biochemical, purified mitochondria (AID 1603); conditions: stronger effect = lower value;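 further: mouse liver mitochondria challenged with calcium chloride; signal normalized to the plate average as 100%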
# [16] = inhibitors of polyQ protein aggregation (AID 1604); conditions: polyglutamine-induced protein aggregation inhibition assay; stronger effect = higher value; tested at 2.5 µM
# [17] = enhancers of glutamate uptake in motor neurons, MN-1 cell line (AID 1612); conditions: MN-1 motor neuron cells, stronger effect = higher value;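 further: tested at 1 µM final; 0% = mean of DMSO vehicle wells on each plate; positive means more glutamate uptake than control and negative means less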
# [18] = suppressors of polyglutamine aggregation in yeast, 75Q-TubH (AID 1616); conditions: S. cerevisiae 75Q-TubH polyglutamine aggregation suppression; stronger effect = higher value
# [19] = growth inhibition of DIPG glioma cells, dose response, cell-based, JHH-DIPG-1, MIPE4.0, CellTiter-Glo, qHTS (AID 1347062; cut-off not given, nearly all actives have AC50 up to about 27 µM;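 on AC50: cells exposed to compound for two days before readout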); conditions: JHH-DIPG-1 viability, CellTiter-Glo ATP luminescence
# [20] = ICB984 medulloblastoma cell growth inhibition, synergistic combos for chromothripsis tumors, cisplatin or BGB combos (AID 1671451); conditions: ICB984 medulloblastoma cells, drug combinations, stronger effect = higher value;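 further: cells exposed for 96 hours before readout; 0% = vehicle DMSO and 100% = killing by high DMSO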
smiles,measurement,setting,value
c1ccc2c(c1)Nc1ccccc1S2,log fold change Tl+ flux,[1],-0.0351 (inactive)
same,log fold change Tl+ flux,[2],0.033 (inactive)
same,log fold change Tl+ flux,[3],-0.0274 (inactive)
same,log fold change Tl+ flux,[4],-0.041 (inactive)
same,log fold change Tl+ flux,[5],0.0203 (inactive)
same,log fold change Tl+ flux,[6],-0.0792 (inactive)
CN1C(=O)CN=C(c2ccccc2)c2cc([N+](=O)[O-])ccc21,log fold change Tl+ flux,[1],0.0275 (inactive)
same,log fold change Tl+ flux,[2],0.0676 (inactive)
same,log fold change Tl+ flux,[3],-0.000886 (inactive)
same,log fold change Tl+ flux,[4],-0.00261 (inactive)
same,log fold change Tl+ flux,[5],-0.0104 (inactive)
same,log fold change Tl+ flux,[6],0.0315 (inactive)
CN[C@@H]1C[C@@H](c2ccc(Cl)c(Cl)c2)c2ccccc21,period change,[7],0.04 h (inactive)
same,inhibition,[8],-2% (inactive)
same,fluorescence ratio (interference),[9],0.9 (inactive)
same,remaining activity,[10],118% (inactive)
same,outcome,[11],inactive
same,log fold change Tl+ flux,[1],0.0202 (inactive)
same,log fold change Tl+ flux,[2],0.44 (active)
same,log fold change Tl+ flux,[3],0.0738 (inactive)
same,log fold change Tl+ flux,[4],-0.12 (active)
same,log fold change Tl+ flux,[5],0.445 (active)
same,log fold change Tl+ flux,[6],0.134 (active)
c1ccc2c(c1)OCC(C1=NCCN1)O2 (centres undefined),period change,[7],0.1 h (inactive)
same,inhibition,[8],-7% (inactive)
same,fluorescence ratio (interference),[9],0.9 (inactive)
same,remaining activity,[10],99.1% (inactive)
same,outcome,[11],inactive
Oc1cccc2cccnc12,inhibition,[12],-67%
same,score,[13],0.03
same,rescue above control,[14],8.29
same,cytochrome c release ratio,[15],0.94
same,inhibition of aggregation,[16],83.3%
same,glutamate uptake change,[17],53.7%
same,aggregation suppression score,[18],0.00802
CCN(CC)CCOC(=O)C(O)(c1ccccc1)c1ccccc1,log fold change Tl+ flux,[1],0.0198 (inactive)
same,log fold change Tl+ flux,[2],0.0439 (inactive)
same,log fold change Tl+ flux,[3],-0.0223 (inactive)
same,log fold change Tl+ flux,[4],-0.0214 (inactive)
same,log fold change Tl+ flux,[5],-0.0156 (inactive)
same,log fold change Tl+ flux,[6],0.0436 (inactive)
C[N+]1(CCC(C(N)=O)(c2ccccc2)c2ccccc2)CCCCC1,log fold change Tl+ flux,[1],0.00354 (inactive)
same,log fold change Tl+ flux,[2],0.00809 (inactive)
same,log fold change Tl+ flux,[3],0.0152 (inactive)
same,log fold change Tl+ flux,[4],-0.0159 (inactive)
same,log fold change Tl+ flux,[5],-0.0271 (inactive)
same,log fold change Tl+ flux,[6],-0.0181 (inactive)
CC[C@@H](CO)NC(=O)[C@@H]1C=C2c3cccc4c3c(cn4C)C[C@H]2N(C)C1,period change,[7],0.11 h (inactive)
same,fluorescence ratio (interference),[9],1 (inactive)
same,remaining activity,[10],121% (inactive)
same,outcome,[11],inactive
Cc1cccc(C)c1NC(=O)CN1CCCC1=O,inhibition,[8],-5% (inactive)
same,fluorescence ratio (interference),[9],1 (inactive)
same,outcome,[19],inactive
same,outcome,[11],inactive
Cc1ncsc1CCCl,inhibition,[8],-2% (inactive)
same,fluorescence ratio (interference),[9],1 (inactive)
same,remaining activity,[10],110% (inactive)
same,outcome,[11],inactive
CCCN1CCC[C@@H]2Cc3nc(N)ncc3C[C@H]21,period change,[7],-0.24 h (inactive)
same,inhibition,[8],-1% (inactive)
same,fluorescence ratio (interference),[9],1 (inactive)
same,outcome,[11],inactive
CC[N+](CC)(CC)CC,period change,[7],0.115 h (inactive)
same,inhibition,[8],14% (inactive)
same,fluorescence ratio (interference),[9],1 (inactive)
Cn1c(CCCC(=O)O)nc2cc(N(CCCl)CCCl)ccc21,inhibition,[8],-4% (inactive)
same,fluorescence ratio (interference),[9],1 (inactive)
same,outcome,[11],inactive
same,inhibition,"[20]; BGB IC20 combo, at 0.005 µM",6.09%
same,inhibition,"[20]; BGB IC40 combo, at 0.005 µM",-55.7%
same,inhibition,"[20]; BGB IC40 combo, at 0.05 µM",-19.6%
same,inhibition,[20]; at 0.5 µM,-15.5% (inactive)
same,inhibition,"[20]; cisplatin combo, at 0.05 µM",-19.6%
same,inhibition,"[20]; cisplatin combo, at 0.5 µM",-24.4%
same,inhibition,"[20]; cisplatin combo, at 5 µM",-46.7%
same,inhibition,"[20]; measured here: 5 uM single agent, at 5 µM",-9.28%
CC(=O)[C@H]1CC[C@H]2[C@@H]3CC[C@H]4C[C@H](O)CC[C@]4(C)[C@H]3C(=O)C[C@]12C,period change,[7],-0.1 h (inactive)
same,inhibition,[8],-1% (inactive)
same,fluorescence ratio (interference),[9],1 (inactive)
same,outcome,[11],inactive
O=C1NCN(c2ccccc2)C12CCN(CC1COc3ccccc3O1)CC2 (centres undefined),period change,[7],0.005 h (inactive)
same,inhibition,[8],-6% (inactive)
same,fluorescence ratio (interference),[9],0.9 (inactive)
same,remaining activity,[10],104% (inactive)
O=C(O)c1ccc2[nH]cc(CCCCN3CC=C(c4ccccc4)CC3)c2c1,remaining activity,[10],115% (inactive)
CC(C)(C)OC(=O)c1ncn2c1[C@@H]1CCCN1C(=O)c1c(Br)cccc1-2,remaining activity,[10],103% (inactive)
Cc1ccc(S(=O)(=O)N[C@@H](CCCCN)C(=O)CCl)cc1,period change,[7],0 h (inactive)
same,inhibition,[8],-3% (inactive)
same,fluorescence ratio (interference),[9],1 (inactive)
same,outcome,[11],inactive
N#CC(C#N)=Cc1ccc(O)c(O)c1,period change,[7],-0.18 h (inactive)
same,inhibition,[8],0% (inactive)
same,fluorescence ratio (interference),[9],1 (inactive)
same,remaining activity,[10],122% (inactive)
same,outcome,[11],inactive
Cc1nnc2n1-c1sc(CCC(=O)N3CCOCC3)cc1C(c1ccccc1Cl)=NC2,remaining activity,[10],108% (inactive)
COc1ccc(C(=O)c2c(C)n(CCN3CCOCC3)c3ccccc23)cc1,outcome,[19],inactive
c1ccc(C2CC2)c(OCC2=NCCN2)c1,period change,[7],-0.34 h (inactive)
same,inhibition,[8],-4% (inactive)
same,fluorescence ratio (interference),[9],1 (inactive)
same,remaining activity,[10],102% (inactive)
same,outcome,[11],inactive
COC[C@@H](NC(C)=O)C(=O)NCc1ccccc1,outcome,[19],inactive
C#C[C@]1(O)C=C[C@H]2[C@@H]3CCC4=CC(=O)CC[C@@H]4[C@H]3CC[C@@]21CC,outcome,[19],inactive
CCCC[N+]1(C)[C@@H]2CC(OC(=O)[C@H](CO)c3ccccc3)C[C@H]1[C@@H]1O[C@@H]12 (some centres undefined),outcome,[19],inactive
Fc1ccc(C(OCCN2CCN(CCCc3ccccc3)CC2)c2ccc(F)cc2)cc1,period change,[7],-0.11 h (inactive)
same,inhibition,[8],-2% (inactive)
same,fluorescence ratio (interference),[9],1 (inactive)
same,remaining activity,[10],118% (inactive)
same,AC50,[19],14.8 µM (active)
same,outcome,[11],inactive
FC(F)(F)c1cccc(C2=CCN(CCc3ccc4ccccc4c3)CC2)c1,remaining activity,[10],94.1% (inactive)
NCC1(CC(=O)O)CCCCC1,period change,[7],-0.07 h (inactive)
same,inhibition,[8],-6% (inactive)
same,fluorescence ratio (interference),[9],1 (inactive)
same,outcome,[19],inactive
same,outcome,[11],inactive
C=CCN1C[C@H](C)N([C@H](c2ccc(C(=O)N(CC)CC)cc2)c2cccc(OC)c2)C[C@H]1C,remaining activity,[10],118% (inactive)
CCCCC/C=C\C/C=C\C/C=C\C/C=C\CCCC(=O)NCC(=O)O,period change,[7],0.15 h (inactive)
same,inhibition,[8],-1% (inactive)
same,fluorescence ratio (interference),[9],1 (inactive)
C[C@]12CC[C@H](O)CC1=CC[C@@H]1[C@@H]2CC[C@]2(C)C(=O)CC[C@@H]12,period change,[7],-0.175 h (inactive)
same,outcome,[19],inactive
CC(C)NCC(O)c1ccc(N)c(C#N)c1 (centres undefined),remaining activity,[10],122% (inactive)
CCCCc1ccc(C(=O)O)nc1,period change,[7],-0.03 h (inactive)
same,inhibition,[8],-3% (inactive)
same,fluorescence ratio (interference),[9],1.1 (inactive)
same,outcome,[11],inactive
